The results in this text go back to the OligoGym collection.
Note: reference of the scale not given here.

For the first assay, the target named is C11orf53. Nature of the assay: pooled miR-30 sensor sort-seq; sequence = guide strand. The conditions noted are these: shRNA.
Consider TTCTGACACCGTAGTAACCTGA, for which the sensor-assay potency score (higher = more potent) is -0.43.

TGACACACCTAAAACAATCTTT: the sensor-assay potency score (higher = more potent) amounted to 0.469.

In the case of TTACTGTTGTGGAAGTCTGAGT, the sensor-assay potency score (higher = more potent) is -0.608. On the same count and under the same terms, the figure for TTATTCTGAAAATCCAGTCCTG is 0.403; for TTTGACACCGTCATGAAAGGGG it is 0.41; for TCAGATAAGAAAGATCTTCTGA it is 0.556. Same read-out and setting: the same measure for TCTGACACCGTAGTAACCTGAC: 0.0785; for TAAATAGGAAGTGAGCTGGGTC: 0.00724; for TATTCTGAAAATCCAGTCCTGA: -0.0201.

Turning to TAGGTCATTTGACACCGTCATG, the sensor-assay potency score (higher = more potent) was -1.72.

For the sequence TTTACTGTTGTGGAAGTCTGAG, the sensor-assay potency score (higher = more potent) was -0.231. Take TCGTCCACTAACAAAGAGCAGC: the sensor-assay potency score (higher = more potent) is -0.909.

In the next assay the target is C11orf54. Described as above. The conditions noted are these: shRNA.
Turning to TCTGAAATGGACCTGCTCCTGC, the sensor-assay potency score (higher = more potent) is -0.481.

Regarding TTTCTCACTGTATTTCTCCAGT, the sensor-assay potency score (higher = more potent) was -0.237.

For TTTTATTCAGATCATAAACTTT, the sensor-assay potency score (higher = more potent) was -0.546. The same measure, in the same setting: the same measure for TGGAGTAGTGTCATAATGGTAG: -0.457.

As to TTTCATTTCATAAAAATGCAAC, the sensor-assay potency score (higher = more potent) was -0.462. The sequence ATAAACTCAGAATTGAACCCGA yielded a sensor-assay potency score (higher = more potent) of 0.903. Take TTCTTCATCAGAGTTCAAGGGG: the sensor-assay potency score (higher = more potent) was 0.466. On the same count and under the same terms, the figure for TTATTCACTTCTTCATCAGAGT is -0.552. The same measure, in the same setting: the figure for ATAAGTAAGGCACACCTCCAAC is -1.21; for TATTCCACTATATCTGGAGTAG it is -0.318. TAAACTCAGAATTGAACCCGAG yielded a sensor-assay potency score (higher = more potent) of 0.00773.

Another assay addresses C12orf42. The assay is described as above. The conditions noted are these: shRNA.
On to TAGGTCTTGTGTGTCTACTGAT, for which the sensor-assay potency score (higher = more potent) is -0.227. Sequence TTCATGTGATTAATGAATCTGG gave a sensor-assay potency score (higher = more potent) of 0.286. As for TGATTAATGAATCTGGAGCAGG, the sensor-assay potency score (higher = more potent) is -0.678. Regarding TCGAGCTCTGTGTTACTCGGGC, the sensor-assay potency score (higher = more potent) is -0.424.

The sequence TTAGGTCTTGTGTGTCTACTGA gave a sensor-assay potency score (higher = more potent) of 0.176. In the case of TTCATAACAAGGGATGTGCTTT, the sensor-assay potency score (higher = more potent) is -0.454. Same read-out and setting: the same measure for TCTGCTTTGGATGTCGTCGGGG: -0.507. For the sequence TGTGCTTACAGAACACCTGGGG, the sensor-assay potency score (higher = more potent) was 0.85.

Turning to TCTTGTGTGTCTACTGATGTGT, the sensor-assay potency score (higher = more potent) was found to be 0.434. For TTTATTAACCTCTTGGAGGGGA, the sensor-assay potency score (higher = more potent) amounted to 0.548.

The target in the next assay is C13orf33. Described as above. The conditions noted are these: shRNA.
Turning to TATCTGTCTTCTTATCTTGGGG, the sensor-assay potency score (higher = more potent) is -0.395.

For the sequence TTGATGTAGCTGCTGAGGCGGT, the sensor-assay potency score (higher = more potent) was -0.889.

In the case of TTTATAATCACAGTAGTTGGTC, the sensor-assay potency score (higher = more potent) came to 0.0911. Consider TAACTTTCTCCAATCACTGAGG, for which the sensor-assay potency score (higher = more potent) was -0.682. Still for that read-out and setting: the same measure for TTACACTGAACTTTCGGTCAGA: 0.151.
